# Screening data (PubChem)
# Only some compounds are listed: those with a hit (about 1% of all), similar ones and a draw of the others.
# VHR inh abs: DUSP3 (human) phosphatase inhibition; inhibition, % at 13.3 µM; P51452; AID 1654; recombinant VHR phosphatase, pNPP absorbance; actives 0.52% (n = 290,000); in the data active means inhibition above about 50%
# Target sequence (P51452 whole entry, looked up): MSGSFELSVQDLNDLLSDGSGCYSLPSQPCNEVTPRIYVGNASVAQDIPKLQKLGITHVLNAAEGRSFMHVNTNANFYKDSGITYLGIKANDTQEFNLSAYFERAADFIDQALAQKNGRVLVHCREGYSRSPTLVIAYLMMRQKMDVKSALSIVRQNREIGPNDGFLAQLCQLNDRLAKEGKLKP
# Mtb BioA inh: inhibitors of Mycobacterium tuberculosis BioA enzyme. inhibition, % at 9.99 µM. purified M. tuberculosis BioA enzyme, plate reader. AID 602481. actives 0.096% (n = 360,000); in the data active means inhibition above about 40%; inconclusive means no clear call, values can overlap the other calls
# MazF activator: MazEF (E. coli) toxin RNase activation; P0AE70; FAM/BHQ RNA-DNA oligo cleavage fluorescence, 5 h; activation, % at 20 µM; actives 0.32% (n = 350,000); in the data active means activation above about 50%
# Target sequence (P0AE70 whole entry, looked up): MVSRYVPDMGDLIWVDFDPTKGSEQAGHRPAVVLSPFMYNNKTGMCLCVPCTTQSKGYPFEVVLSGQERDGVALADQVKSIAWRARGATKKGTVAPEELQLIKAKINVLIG
# FadD28 FP inh: blocks FadD28 binding to the bisubstrate probe; AID 588549; actives 0.22% (n = 360,000); inhibition, % at 12.5 µM; fluorescence polarization; in the data active means inhibition above about 8.5%, passing the limit was not always enough; inconclusive means no clear call, values can overlap the other calls
# Yp Topo-I inh: blocks Yersinia pestis topoisomerase I activity. Y. pestis Topo-I cleavage product accumulation, plate reader. activity, % at 10 µM. actives 0.064% (n = 360,000); in the data active means activity above about 50%, passing the limit was not always enough; inconclusive means no clear call, values can overlap the other calls
# TcdB GH inh: inhibitors of Clostridioides difficile toxin B glycohydrolase; P18177; TcdB glycohydrolase enzymatic assay, plate reader; inhibition, % at 9.99 µM; actives 0.24% (n = 350,000); AID 652162; in the data active means inhibition above about 10%
# * hit, by the source's call; ? = inconclusive; . = no result shown.
SMILES,VHR inh abs,Mtb BioA inh,MazF activator,FadD28 FP inh,Yp Topo-I inh,TcdB GH inh
CCOC(=O)C1Oc2ccccc2C(C(=O)OC)=C1C(=O)OC (stereo not given),.,0,1,1,-3,.
C#CC(C)(C)NC(=O)c1sccc1Oc1ccc(F)cc1[N+](=O)[O-],33,.,2,-3,8,1
CCCNC(=O)c1cc2c(c(-c3cccc(-c4cccc(OC)c4)c3)n1)[C@H](CCO)N([S@@](=O)C(C)(C)C)C2,.,1,.,.,.,2
Cc1cc(NC(=O)CC(C)C)c(=O)n(Cc2c(F)cccc2Cl)c1,54*,2,5,-1,5,0
CCC(=O)N1CCC2(CC1)CN(Cc1cc(F)ccc1F)[C@H](CO)c1[nH]c3cc(OC)ccc3c12,.,.,.,.,.,-1
O=C(NN1C(=O)/C(=C\c2ccc(O)c([N+](=O)[O-])c2)SC1=S)c1ccccc1Cl,-3,5,-13,15*,-1,1
COC(=O)c1ccccc1NC1=C/C(=N\S(=O)(=O)c2ccc(C(=O)O)cc2)c2ccccc2C1=O,6,2,-24,24*,-2,.
CCOC(=O)C1CCN(Cc2cccc(Oc3ccccc3)c2)CC1,-16,-1,0,-5,66*,0
Cc1cccc(NC(=O)CN2C(=O)N/C(=C\c3ccc(-c4cccc(C(=O)O)c4)o3)C2=O)c1,29,.,3,43*,0,-1
O=C(Nc1ccc2oc(-c3ccccc3)nc2c1)c1cc(-n2cnnc2)ccc1Cl,-3,.,54*,-5,0,1
O=C(NCC[C@@H]1CC[C@@H](NS(=O)(=O)Cc2ccccc2)[C@H](CO)O1)C1CCC1,.,-2,.,.,.,1
N/C(=N\N=C/c1ccc(-c2ccc(O)c(C(=O)O)c2)o1)N[N+](=O)[O-],14,2,7,12*,-10,.
O=C(CCC1CCCN(C(=O)c2cc(C3CC3)[nH]n2)C1)N1CCN(c2ccccn2)CC1 (stereo not given),52*,.,7,-1,4,0
CCN(CCNc1ccc([N+](=O)[O-])c2cccnc12)S(=O)(=O)c1ccccc1,18,-1,138*,1,-1,.
O=c1onc(-c2ccccc2)n1Cc1ccc([N+](=O)[O-])cc1,.,1,3,-2,9,10*
CCCNC(=O)C[C@H]1CC[C@@H]2[C@H](COc3ccc(NC(=O)c4ccc5c(c4)OCO5)cc3C(=O)N2C)O1,.,4,.,.,.,7
Cc1ccc(S(=O)(=O)Nc2cccc3c2O[C@@H](CN(C)C(=O)Nc2ccc(F)cc2)[C@H](C)CN([C@H](C)CO)C3=O)cc1,.,-1,.,.,.,1
CC=Cc1ccc2n(c1=O)C[C@H]1[C@H](CO)[C@@H](C(=O)NCCc3ccccc3)N(CCC)[C@@H]21 (mixture of isomers),.,-1,.,.,.,-1
Cc1ccc(C(=O)NN2C(=O)/C(=C/c3cccn3C)SC2=S)cc1,6,-3,9,13*,7,1
CCCCN(CC)CCNC(=O)c1ccc2c(Cl)c3c(nc2c1)CCC3,57*,3,14,.,25,-6
COc1ccc(Cl)cc1C(=O)Nn1c(C)nc2ccccc2c1=O,37,-1,6,-2,-11,.
COC(=O)[C@H]1[C@H](CO)[C@H]2Cn3c(ccc(-c4ccncc4)c3=O)[C@H]2N1CC1CCCC1,.,.,.,.,.,0
CC1CCCCC1NC1=NCCCS1 (stereo not given),54*,.,.,.,.,.
O=C(c1ccccn1)N1CC2(C1)[C@@H](c1ccccc1)[C@H](CO)N2C(=O)C1CCC1,.,.,.,.,.,0
COc1cccc(CNS(=O)(=O)c2c(C(=O)N3CCCCCC3)c(C)n(C)c2C)c1,9,0,7,-2,4,0
SMILES,VHR inh abs,Mtb BioA inh,MazF activator,FadD28 FP inh,Yp Topo-I inh,TcdB GH inh
COc1ccccc1CN1CCCC(CN(CCN(C)C)C(=O)c2ccc(C)cc2)C1 (stereo not given),51*,2,12,-3,-7,1
C[C@H](NC(=O)C[C@H]1C=C[C@@H](NC(=O)Cc2ccccn2)[C@@H](CO)O1)c1ccccc1,.,-1,.,.,.,-1
O=C(COC(=O)c1ccc(O)cc1)Nc1cc(S(=O)(=O)N2CCCCCC2)ccc1Cl,.,0,-5,-2,1,0
CC(C)c1cn(CC[C@@H]2CC[C@@H](NC(=O)c3cccc(F)c3)[C@@H](CO)O2)nn1,.,5,.,.,.,-1
CSc1ncc(Cl)c(C(=O)Nc2sc3c(c2C(=O)NCc2ccco2)CCCC3)n1,4,.,.,.,.,1
CCOc1ccc2c(C)nc(NC3=NC(C)(C)C=C(C)N3)nc2c1,-4,3,-3,-3,27,11*
